Compound activity from PubChem BioAssay.
Hits are enriched below; roughly 2.3% of the tested compounds scored in any of these assays.
A549 viability: kills or reduces viability of A549 cells in Nrf2 counter-screen. AID 504648. 390,000 tested, 0.16% active. A549 ARE-Fluc cells, CellTiter-Fluor viability, 18-24 h. Potency, µM (series often up to 46 µM), for inactives: top-dose activity change, negative = cytotoxicity, usual class: inhibitors; further: on the % scale 0 is the no-effect control and ±100 the full control effect
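A549 ARE_Fluc cells in 5% FBS OPTI-MEM were exposed to compounds in concentration-response for 18-24 h at 37 deg C. Viability was read by CellTiter-Fluor fluorescence (Ex 405/Em 525) after 30 min, before the luciferase read.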
Nrf2 activator: activates Nrf2 signaling | AREc32 ARE-luciferase reporter (MCF7-derived line), luminescence, 24 h | Potency, µM (series often up to 46.1 µM), for the others: at the top dose activation, hits mostly activators | 410,000 tested, 0.31% active; further: % of control where 0% means no effect; nearly all actives have a fitted effect of over 65% in size
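Each well held 1000 AREc32 cells, which were incubated with compound for 24 hr at 37 deg C after overnight attachment, and ARE reporter activity was quantified by firefly luciferase luminescence.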
Rango complex inh: prevents formation of the Rango-importin beta complex; Q14974; Rango CFP/YFP FRET sensor + importin beta, 45 min; Potency, µM (titrated, usually from 92.2 µM), without a hit: top-dose inhibition of complex formation; 340,000 tested, 0.031% active; AID 540263; calls by dose curve;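 further: 0% = DMSO wells and 100% = buffer wells lacking importin beta; nearly all actives have a fitted effect of over 15% in size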
Target sequence (Q14974 whole entry, looked up): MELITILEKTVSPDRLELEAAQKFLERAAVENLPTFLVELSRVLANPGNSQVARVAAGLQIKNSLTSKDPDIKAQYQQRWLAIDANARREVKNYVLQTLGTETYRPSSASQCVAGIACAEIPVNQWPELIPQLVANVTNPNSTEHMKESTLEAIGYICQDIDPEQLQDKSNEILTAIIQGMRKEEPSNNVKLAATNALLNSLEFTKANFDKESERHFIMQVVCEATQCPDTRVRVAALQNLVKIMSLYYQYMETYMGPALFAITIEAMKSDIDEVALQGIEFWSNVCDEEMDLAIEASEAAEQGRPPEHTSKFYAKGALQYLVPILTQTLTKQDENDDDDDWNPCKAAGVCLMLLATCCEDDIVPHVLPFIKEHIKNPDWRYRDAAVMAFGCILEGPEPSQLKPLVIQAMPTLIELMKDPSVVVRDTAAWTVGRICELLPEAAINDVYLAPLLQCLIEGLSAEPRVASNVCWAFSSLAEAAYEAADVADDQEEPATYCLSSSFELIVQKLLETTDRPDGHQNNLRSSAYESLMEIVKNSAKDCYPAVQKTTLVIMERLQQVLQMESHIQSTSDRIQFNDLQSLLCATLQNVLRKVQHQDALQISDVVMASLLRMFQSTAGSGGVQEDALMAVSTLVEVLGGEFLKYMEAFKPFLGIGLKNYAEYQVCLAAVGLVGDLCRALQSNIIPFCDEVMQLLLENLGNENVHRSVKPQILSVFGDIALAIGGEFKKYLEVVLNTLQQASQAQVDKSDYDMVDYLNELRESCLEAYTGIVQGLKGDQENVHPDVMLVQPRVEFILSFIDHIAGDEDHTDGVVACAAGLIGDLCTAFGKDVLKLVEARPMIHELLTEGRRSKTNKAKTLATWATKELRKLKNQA
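Inhibition scored from the CFP 486 nm/YFP 530 nm FRET ratio 45 min after adding 0.125 microM importin beta to 50 nM Rango biosensor preincubated 5 min with compound (room temperature, PBS with DTT, Tween-20, BSA). No-importin wells as positive control.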
Nrf2 block: Nrf2 pathway inhibition; A549 ARE-Fluc reporter, luciferase luminescence, 18-24 h; Potency, µM (highest dose often 46 µM), for inactives: at the top dose activity change, negative = inhibition, actives largely listed as inhibitors; 360,000 tested, 2.1% active; further: on the % scale 0 is the no-effect control and ±100 the full control effect; nearly all actives have a fitted effect of over 60% in size
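In this cell-based qHTS, ARE-driven firefly luciferase in A549 cells reports Nrf2 activity; the luminescent signal after BugLite lysis is the measured value, with a prior CellTiter-Fluor read for cell health.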
Rango release inh: inhibition of RanGTP-driven Rango-importin beta dissociation; O95149+P62826; Biochemical FRET Rango-importin beta, RanGTP-induced dissociation; Potency, µM (titrated, usually from 46.1 µM), inactives show at the highest dose activity change, negative = inhibition; 340,000 tested, 0.071% active; AID 540253; calls by dose curve; further: % of control where 0% means no effect; nearly all actives have a fitted effect of over 45% in size
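Rango FRET biosensor (snurportin-1 IBB flanked by N-terminal EYFP and C-terminal CFP10) at 0.1 uM, with 0.25 uM importin beta in PBS, 1mM DTT, 0.02% Tween-20, 0.1% BSA. 0.6 uM Ran, 2mM GTP and 0.2 uM RCC1 were then added for 45 min at room temperature. Inhibition read as loss of FRET rise.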
An asterisk follows results filed as active; ? = inconclusive; · = no result given; [ ] = dose if it differs, or a comment. Unless noted, the call rests on the fitted dose curve; in most records, active means well fitted curve in the direction sought with a large enough effect; inconclusive means small, poorly fitted or top-dose-only effect, or another doubt; inactive means no such curve, though single readings can be large; an effect the other way counts as inactive or inconclusive. Potency means the concentration at half of the fitted maximal effect.

SMILES	A549 viability	Nrf2 activator	Rango complex inh	Nrf2 block	Rango release inh
COC(=O)C1C(=O)C=C(Nc2ccc(F)cc2F)CC1c1ccccc1 (stereo unspecified)	4%	3%	2%	?	3%
COC(=O)C1=C(c2ccc(-c3ccccc3)c(F)c2)C[C@@H]2CC[C@H]1N2C(=O)NCCOc1ccccc1	?	-1%	0%	18µM*	-12%
CC(=O)N1CCN(c2ccc(OC[C@H]3CO[C@](Cn4ccnc4)(c4ccc(Cl)cc4Cl)O3)cc2)CC1	-1%	11%	1%	18µM*	8%
CN1CCN(c2ccc([N+](=O)[O-])c3no[n+]([O-])c23)CC1	23µM*	-3%	?	?	?
Cc1sc2c(c1C)C(c1cccs1)=NCC(=O)N2CC(=O)NCc1cccs1	-2%	0%	-5%	-2%	4%
CC(=O)N1CCc2cc(S(=O)(=O)N3CCN(c4ccc(C)cc4)C(C)C3)ccc21 (stereo unspecified)	-17%	-1%	·	16µM*	·
CC[C@@H](C)[C@H](C(CC(=O)N1CCCC1[C@@H](OC)[C@H](C)C(=O)N[C@H](Cc1ccccc1)c1nccs1)OC)N(C)C(=O)[C@H](NC(=O)[C@@H](C(C)C)N(C)C)C(C)C (stereo partly specified)	?	1%	-5%	?	-1%
CC(=O)OC1CCC2(C)C(CCC3C4CC(N5CC5)C(C(C)=O)C4(C)CC(=O)C32)C1 (stereo unspecified)	15µM*	16%	-1%	8%	-3%
CC1(C)C(C(=O)N2CCN(c3ccc(Cl)cc3)CC2)C1(C)C	-3%	0%	1%	-20%	1%
COC[C@H]1OC(=O)c2coc3c2[C@@]1(C)C1=C(C3=O)[C@@H]2CCC(=O)[C@@]2(C)C[C@H]1OC(C)=O	16µM*	?	?	3.7µM*	?
Cc1sc2c(c1C)C(c1ccc(C(C)(C)C)cc1)=NCC(=O)N2CC(=O)Nc1nccs1	-24%	0%	1%	12µM*	?
O=C(Nc1ccc(Cl)c(C(F)(F)F)c1)c1ccc2c(c1)CCN2S(=O)(=O)c1ccccc1	-19%	-1%	·	?	·
CC1CC(C)(O)CC(C(O)CC2CC(=O)NC(=O)C2)C1=O (stereo unspecified)	?	0%	1%	0.58µM*	1%
CCCCCCC(=O)N/N=C/c1c(O)n(CCCC)c(=S)[nH]c1=O	-16%	0%	0%	21µM*	16%
COc1cc([N+](=O)[O-])c2ncccc2c1[N+](=O)[O-]	·	-1%	·	·	·
N#Cc1c(Cl)nc(Cl)c2c1CCN(Cc1ccccc1)C2	1%	?	?	-8%	5.2µM*[inhibitor]
CN(Cc1ccccc1)C(=O)c1ccc(NC(=O)C2CCN(C(=O)OC(C)(C)C)CC2)cc1	-5%	3%	-2%	16µM*	-19%
COc1ccccc1OCCNC(=O)c1cc(=O)[nH]c2ccccc12	-16%	-1%	-4%	?	0%
CN(CCc1ccccn1)Cc1ccc(Cl)cc1	?	0%	-5%	?	9%
COCOC1CCC2C3CCC4=CC(=O)CCC4=C3C=CC12C (stereo unspecified)	1%	?	?	20%	21µM*
CCN(CCCl)c1cc(CN(C)C)cc(NC(=O)c2ccc(C(=O)Nc3cc(CN(C)C)cc(N(CC)CCCl)c3)cc2)c1	13µM*	-3%	3%	2.9µM*	8%
CC(C)CCOP(=O)(c1ccc(N(C)C)cc1)C(O)c1ccc(Cl)cc1Cl (stereo unspecified)	?	0%	-1%	?	-9%
CC[n+]1c(SC)ccc2cc(OC)ccc21	?	0%	?	18µM*	10%
N#Cc1cn(C2OC(CO)C(O)C2O)c2ncnc(N)c12 (stereo unspecified)	?	-1%	-2%	?	1%
C[C@@H]1C(=O)O[C@H]2C[C@@]34[C@H]5C[C@@H](C(C)(C)C)[C@]36[C@@H](OC(=O)[C@@H]6O)O[C@@]4(C(=O)O5)[C@]21O	0%	-1%	-4%	18%	10%
SMILES	A549 viability	Nrf2 activator	Rango complex inh	Nrf2 block	Rango release inh
CC12CC[C@H]3[C@@H](CCC4(O)C[C@H](O)CCC34/C=N/NC(=O)Cc3ccccc3)C1(O)CCC2C1=CC(=O)OC1 (stereo partly specified)	-25%	-1%	-3%	?	7%
CCCCC(=O)N/N=C/c1c(O)n(CC)c(=S)[nH]c1=O	-3%	0%	?	-7%	?
COc1ccc(NS(=O)(=O)c2ccc3c(c2)oc(=O)n3C)cc1Cl	0%	2%	-1%	15µM*	-7%
O=C(c1cncc(Br)c1)N1CCN(S(=O)(=O)c2ccc3ccccc3c2)CC1	1%	2%	0%	?	-6%
COc1ccc(N2CCN(c3ncnc4c3nc3n4CCCCC3)CC2)cc1	-22%	2%	·	16µM*	·
CC(C)NS(=O)(=O)c1ccc2c(c1)oc(=O)n2C	?	0%	3%	9%	18%
O=C(CN1CCN(c2ncc(C(F)(F)F)cc2Cl)CC1)N1CCN(c2ncc(C(F)(F)F)cc2Cl)CC1	?	0%	-5%	11µM*	10%
COc1ccc(CCNc2nc3c(c(=O)n(C)c(=O)n3C)n2Cc2ccc(F)cc2)cc1OC	-14%	5%	·	16µM*	·
O=C(O)c1ccc([N+](=O)[O-])c([N+](=O)[O-])c1	-12%	?	6%	-13%	10%
Cc1nn(C(C)(C)C)c(C)c1/C=N/OC(=O)Nc1ccc(Cl)c(Cl)c1	7%	-2%	1%	1.8µM*	12%
COC(=O)c1ccc(NC(=O)CSc2nc3ccc(N4C(=O)C5C6C=CC(C6)C5C4=O)cc3s2)cc1 (stereo unspecified)	?	0%	-1%	18µM*	-14%
Cc1ccc(C)c(N2CCN(c3ncnc4onc(C)c34)CC2)c1	-17%	-1%	·	13µM*	·
S=P(c1ccccc1)(c1ccccc1)c1c[nH]c2ccccc12	6%	·	·	-5%	·
Cc1ccc(Cl)cc1N1CCN(c2ncnc3c2nc2n3CCCC2)CC1	-6%	-1%	·	?	·
C#C[C@@]1(O)CCC2C3CCC4=C/C(=N/OCC(=O)NC(C(=O)O)C(C)O)CC[C@]4(C)C3CC[C@@]21C (stereo partly specified)	0%	0%	-3%	-7%	8%
COCCNC(=O)N1[C@H]2CC[C@@H]1C(C(=O)OC)=C(c1ccc(-c3ccccc3)c(F)c1)C2	-3%	5%	0%	18µM*	14%
COc1ccc(CCNC(=O)COC(=O)Cc2ccccc2)cc1	3%	3%	1%	-8%	3%
c1ccc(N2CCN(c3ncnc4c3nc3n4CCCC3)CC2)cc1	-13%	0%	·	23µM*	·
CN1CCc2nc(SCc3cccc(Br)c3)c(C#N)cc2C1	0%	0%	?	-13%	16µM*
CCn1cc2nc(SCc3cccc(C(F)(F)F)c3)n(Cc3ccc(OC)cc3)c(=O)c2n1	-20%	4%	·	23µM*	·
